The list is not random: actives were taken first. Their share in the collection is about 14%.
USP30 inh: inhibitors of human USP30 deubiquitinase. Ubiquitin carboxyl-terminal hydrolase 30 (Homo sapiens), Q70CQ3. purified USP30, Ub-rhodamine cleavage fluorescence. inhibition, % at 25 µM. hit rate 5.3% among 47,000. AID 1645860, 2021
USP17 inh: inhibitors of human USP17 deubiquitinase; purified USP17, Ub-rhodamine cleavage fluorescence, 3 h; inhibition, % at 50 µM; hit rate 6.5% among 47,000; AID 1645855, 2021
USP8 block: inhibitors of human USP8 deubiquitinase. Ubiquitin carboxyl-terminal hydrolase 8 (Homo sapiens), P40818. purified USP8, Ub-rhodamine cleavage fluorescence, 30 min. inhibition, % at 20 µM. hit rate 4.2% among 47,000. AID 1645853, 2021
USP28 block: inhibitors of human USP28 deubiquitinase | purified USP28, Ub-rhodamine cleavage fluorescence, 30 min | inhibition, % at 25 µM | hit rate 3% among 47,000 | AID 1645857, 2021
Each line names hits and unclear results; the compound was inactive in the other large screens. Cut-off read from the data, not from the text of the source: active = inhibition above about 30%; inactive = the rest.

O=c1c(-c2nc(C3CC3)no2)cccn1Cc1nc(-c2ccccc2F)no1	none
Cc1nc(CN2CCOC(Cn3cccn3)C2)oc1C (stereo not given)	none
COc1ccc(CNc2ncnc3c2[nH]c2ccc(C)cc23)cc1OC	none
CNC(=O)c1cc(C2CN(S(=O)(=O)N(C)C)CCO2)nc2ccccc12 (stereo not given)	none
Cc1csc(SCc2cc(=O)c(OC(=O)c3cccc(F)c3)co2)n1	USP8 block 60.7
O=C(Cn1c(=O)n(CCC(=O)NC2CCCC2)c(=O)c2ccccc21)Nc1ccccc1F	none
Cc1cccc(NC(=O)Cn2c(=O)n(-c3cc(C)cc(C)c3)c(=O)c3sccc32)c1	none
O=C(Nc1ccc(-c2nccs2)cc1)c1ccc(F)cc1Cl	none
O=C(Oc1ccccc1Br)c1cc(-c2ccc3c(c2)OCCO3)on1	USP30 inh 33.3, USP8 block 51.7
Cc1nc(-c2ccc3c(c2)OCCCO3)cs1	none
O=C(CCc1nnc2n(Cc3ccc(F)cc3)c(=O)c3ccccc3n12)N1CCN(c2ccccn2)CC1	USP30 inh 52.8
Cc1ccc(NC(=O)CN2c3ccccc3S(=O)(=O)c3ccccc32)c(C)c1	none
Cc1nc(-c2ccccc2)sc1C(=O)CSc1cccc(Cl)c1Cl	USP30 inh 36.2
CCCCn1cnc2c3cc(F)ccc3n(C)c2c1=O	USP30 inh 64.6, USP17 inh 65.0
COc1ccc(Nc2cc(C(=O)NCc3cccnc3)c3ccccc3n2)cc1OC	USP17 inh 40
O=C1C(NS(=O)(=O)Cc2ccccc2F)CCN1c1ccccc1 (stereo not given)	none
Cn1c(=O)c(C(=O)CN2CCN(c3ccc(O)cc3)CC2)c(N)n(Cc2ccccc2)c1=O	USP17 inh 59.0, USP8 block 66.8
O=c1cc(CN2CCCC2)nc(-c2ccccc2)[nH]1	none
Cc1nc(N2CCCCC2)ncc1-c1cc(=O)[nH]c(Nc2nc(C)c3ccccc3n2)n1	USP30 inh 59.9, USP17 inh 66.5
CCc1cccc(NC(=O)C2Oc3ccccc3NC2=O)c1 (stereo not given)	none
Cc1ccc(NC(=O)CNc2nc(Nc3ccccc3)nc(Nc3ccccc3)n2)cc1	none
COCCNC(=O)c1ccc(-c2ccc(N3CCCCC3)nc2)cc1	USP30 inh 31, USP17 inh 68
O=C(Nc1cccnc1)c1ccc(Oc2ccccc2)cc1	USP28 block 44
O=C(O)c1ccccc1C(=O)Nc1ccc(SC(C(=O)Nc2ccccc2Cl)c2ccccc2)cc1 (stereo not given)	USP17 inh 47.4
Cc1cccc(CNC(=O)Cn2cc(-c3nnco3)c3ccccc32)c1	USP17 inh 45.9
c1ccc2c(c1)NC1(CCN(Cc3cnc(N4CCOCC4)nc3)CC1)N1CCN=C21	none
COc1ccc(CNC(=O)CN2CCc3sccc3C2C2CC2)cc1OC (stereo not given)	none
COc1ccc(C(=O)[C@@H]2[C@H](C(=O)OC(c3ccccc3)c3ccccc3)N3c4ccccc4C=CC3[C@@]23C(=O)Nc2ccccc23)cc1 (stereo not given in full)	USP8 block 44.9
Cc1cc(C)nc(NC(=NCCc2c[nH]c3ccc(F)cc23)NC(=O)c2ccccc2)n1	none (no result: USP17 inh)
Cc1ccc(-n2c(-c3ccccc3)cn3c4c(=O)[nH]c(=O)n(C)c4nc23)cc1C	USP17 inh 78.1
COc1ccc(-c2nn(-c3ccccc3)c3[nH]c(=O)c(CNCc4cccs4)cc23)cc1	USP8 block 82
Cc1nn(-c2ccc(Cl)cc2)c2[nH]c(=O)c(CNc3ccc(C(C)(C)C)cc3)cc12	USP17 inh 39
O=C(Nc1nnc(-c2cccc([N+](=O)[O-])c2)o1)C1CCN(S(=O)(=O)c2ccc(Cl)cc2)CC1	none
O=C(Cn1cc(S(=O)(=O)Cc2ccc(F)cc2)c2ccccc21)N1CCCC1	none
c1ccc2oc(-c3csc(-c4ccc5c(c4)OCCO5)n3)cc2c1	none
Cc1ccccc1NC(=O)Cn1c(N2CCOCC2)nc2cc(C)n(C)c2c1=O	USP30 inh 62, USP17 inh 36
O=C1Cc2ccccc2C(=O)N1Cc1cccc(Cl)c1	USP8 block 88.4
O=C(NCc1cccc(F)c1)NC1CCN(c2ccccc2)C1=O (stereo not given)	USP17 inh 44
O=C(Cc1ccc(F)cc1)N1CCCn2nnc(CN3CCCCC3)c2C1	none
COc1ccc2nc(-c3cccc(NC(=O)C4CCCC4)c3)cn2n1	none
Cc1oncc1C(=O)N1CC[C@H]2CO[C@H](CN3CCOCC3)[C@H]2C1	USP30 inh 30.2
CCCn1ccc(C(=O)N2C[C@@H]3OCC(=O)N(c4ccccc4)[C@H]3C2)n1	none
Cc1cnc(NC(=O)Cn2cnc3ccccc3c2=O)s1	USP17 inh 40
CCN1C(=O)c2cccnc2Sc2cc(NC(=O)CCc3ccccc3OC)ccc21	none
CC(=O)N1CCc2cc(Br)cc(S(=O)(=O)Nc3cc(C)cc(C)c3)c21	USP17 inh 46.5
O=C(Nc1nc2c(s1)CN(C(=O)c1ccco1)CC2)C1CCCO1 (stereo not given)	none
COc1ccc(-n2nnnc2CN2CCN(S(=O)(=O)c3ccc(Cl)cc3)CC2)cc1	USP30 inh 47.1, USP17 inh 40.2
C=C(C)Cn1c(CNC(=O)Cc2ccccc2)nc2ccccc21	none
CC1O[C@@H](c2ccc3c(c2O)C(=O)C2=C(C3=O)[C@@]3(O)C(=O)C(O)[C@](C)(O)C[C@@]3(O)C=C2)CC[C@@H]1OC(=O)/C=C/C=C/C=C/[C@@H]1O[C@@](C)(C(=O)O)O[C@H]1C (stereo not given in full)	USP17 inh 48.4, USP28 block 48.4
COC(=O)C12Oc3cc4c(c(O)c3C(O)=C1C(=O)CCC2O)C1C=CC2(C4)C(=O)c3cc(C)cc(O)c3C(O)=C2C1=O (stereo not given)	USP17 inh 48.2
COc1ccc(CCNc2ncnc3c2c(C)c(C)n3Cc2cccnc2)cc1OC	none
Fc1ccc(-c2nnc(Cc3nc(-c4ccccc4F)no3)o2)cc1	none
CCNC(=O)N1CCC2(C1)c1ccccc1S(=O)(=O)N2Cc1ccc(OC)cc1 (stereo not given)	none
CCOc1ccccc1Nc1nc2ccccc2n2cnnc12	USP17 inh 38.6
COc1ccc(NC(=O)Cn2cnc(NC(=O)c3ccccc3)n2)cc1	USP17 inh 46
O=c1[nH][nH]c(=O)c2n[nH]nc12	USP8 block 92.0
Cc1ccc(Cn2nnc3c(=O)[nH]c(C4CCN(C(=O)Cc5ccccc5)CC4)nc32)cc1	none
Cc1ccc(NC(=O)Nc2ccc(C)n(CC(=O)Nc3ccc(C)cc3C)c2=O)cc1	USP30 inh 74, USP17 inh 79, USP8 block 69, USP28 block 53
COc1ccc(CCC(=O)Nc2cccc3ccccc23)cc1OC	none
O=C(NCc1ccc2c(c1)OCO2)c1nnc(Cc2ccc(F)cc2)o1	USP17 inh 56.4
Cc1ccc(C(=O)N2CCc3c(CNc4ncccn4)nn(C)c3C2)cc1	none
COc1ccccc1-c1nnc(SCC(=O)c2ccc3c(c2)NC(=O)CO3)n1Cc1ccco1	USP17 inh 37
Cc1ccccc1NC(=O)Nc1cccc(-c2nnc(-c3ccccc3)o2)c1	USP8 block 51
Cc1nc2cc(N3CC(C(=O)Nc4ccccc4C)CC3=O)ccc2o1 (stereo not given)	none
CN1CCN(c2ccc(NC(=O)Nc3ccc(C(F)(F)F)cc3)cc2)CC1	none
